Sampled rows, rich in hits. Any-hit rate of the full collection: about 3.1%.
ELG1 DNA repair: inhibitors of ELG1-dependent DNA repair in HEK293T cells; HEK293T ELG1-luciferase reporter, luminescence, 16 h; DNA damage induced by 5-fluorouridine; Potency, µM (titrated, usually from 46.1 µM), inactives show at the top dose activity change, negative = inhibition, actives largely listed as inhibitors; 330,000 compounds, 2.3% hits; AID 504467; further: potency means the concentration at half of the fitted maximal effect; on the % scale 0 is the no-effect control and ±100 the full control effect; nearly all actives have a fitted effect of over 55% in size
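Step one: seed 2,000 cells per well. Step two: pin-transfer compound or DMSO alongside 5-fluorouridine. Step three: incubate 16 hr, 37 °C, 5% CO2. Step four: add ONE-Glo, wait 30 min, read luminescence.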
BRCA1 expr act: increases BRCA1 expression | Potency, µM (highest dose often 46.1 µM), for the others: at the highest dose activation, usual class: activators | 380,000 compounds, 1.1% hits | AID 624202 | MCF7-BRCA1-FFLuc reporter, luminescence, 48 h; response scale: scaled: vehicle 0%, 10 µM genistein 100%; further: potency means the concentration at half of the fitted maximal effect; nearly all actives have a fitted effect of over 80% in size
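MCF7 cells carrying a BRCA1-firefly luciferase reporter (2000 cells/well, phenol-red free MEM) were attached for 2 h at 37 °C, then given compounds for 48 h. Luminescence was read 15 min after luciferase reagent; activity normalized to genistein (10 microM) and DMSO.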
Nrf2 activator: activates Nrf2 signaling; Potency, µM (top dose mostly 46.1 µM), inactives show at the top dose activation, usual class: activators; AREc32 ARE-luciferase reporter (MCF7-derived line), luminescence, 24 h; AID 624171; 410,000 compounds, 0.31% hits; further: potency means the concentration at half of the fitted maximal effect; % of control where 0% means no effect; nearly all actives have a fitted effect of over 65% in size
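Luciferase luminescence (Steady-Glo, 30 min at room temperature) served as the read-out of ARE activation in AREc32 cells treated with compounds for 24 hr at 37 deg C.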
IL2 activator: activators of IL-2. IL-2 activation reporter assay, cell-based qHTS; stimulated with anti-CD3/CD4/CD28 beads; in transgenic mouse T cells. 360,000 compounds, 0.065% hits. activation, % (series mostly up to about 46 µM). AID 652025; in the data active means activation above about 50%; inconclusive means mostly about 30% to 49%; further: 0% is about no effect
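Readout is EGFP and DsRed signal by fluorescent plate cytometry after 18 h at 37 degrees C. Transgenic mouse T cells (750/well) received compound for 60 min before bead stimulation (anti-CD3, anti-CD4, anti-CD28); memory T cells served as non-tolerant control.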
* = called active by the depositor; ? = inconclusive; nt = not tested or not shown. Unless noted, the call rests on the fitted dose curve; in most records, active means well fitted curve in the direction sought with a large enough effect; inconclusive means small, poorly fitted or top-dose-only effect, or another doubt; inactive means no such curve, though single readings can be large; an effect the other way counts as inactive or inconclusive.

SMILES	ELG1 DNA repair	BRCA1 expr act	Nrf2 activator	IL2 activator
CC(=O)c1c(C)[nH]c(C(=O)OC(C)C(=O)Nc2ccc(C)c(S(=O)(=O)N3CCOCC3)c2)c1C (stereo unspecified)	-21%	-26%	5%	0
Cc1cc(NC(=O)CSc2nc3c([nH]c4ccccc43)c(=O)n2-c2ccccc2F)no1	21µM*	-50%	6%	-4
CCCOc1cccc(-c2cc(-c3n[nH]c(=S)n3CC)c3ccccc3n2)c1	-16%	-29%	5%	-1
COc1ccc(C(=O)Nc2ccc3nc(SCC(=O)N(C)c4ccccc4)sc3c2)cc1	nt	-34%	1%	nt
COCCN(C(=O)Cc1cccs1)C(C(=O)NCc1ccc(OC)cc1)c1ccc(C)cc1 (stereo unspecified)	?	0%	-1%	-1
COc1cccc(/C=N/NC(=O)c2ccc(CN3c4cccc5cccc(c45)S3(=O)=O)cc2)c1	?	-8%	0%	-4
O=C(c1cnc(N2CCCCC2)c2ccccc12)N1CCN(c2cccc(Cl)c2)CC1	nt	nt	0%	nt
COc1ccc(Cl)cc1C=CC=Nc1ccccc1O	nt	-67%	10µM*	-4
O=C(Nc1ccc2nc3n(c(=O)c2c1)CCCC3)c1cccc(F)c1	?	10µM*	1%	-1
N/C(=N\OC(=O)/C=C/c1ccccc1)c1cccnc1	?	10µM*	?	2
CCOC(=O)c1c(NC(=O)C2=C(C)NC(=S)NC2c2ccc(F)cc2)sc(C)c1C (stereo unspecified)	7.3µM*	-32%	0%	-4
FC(F)Sc1ccc(-n2c(-c3ccc(Cl)cc3)c[n+]3c2CCC3)cc1	?	-27%	-1%	-3
COc1ccc(NC(=O)/C(C#N)=C\c2ccc(-c3cccc(C(=O)O)c3C)o2)cc1	13%	82%	-1%	-2
CC(C)Nc1nnc(SCC(=O)c2c(N)n(Cc3ccccc3)c(=O)n(C)c2=O)s1	18µM*	-24%	0%	1
Cc1cc(O)c(NC(=O)c2ccco2)cc1C	?	16%	13µM*	-1
CNC(=O)c1ccc(Nc2nc(-c3ccccc3)nc3ccccc23)cc1	15µM*	-15%	5%	-1
Cc1nn(-c2ccccc2)c2c1cc1c(=O)n(C)c(=O)nc-1n2-c1cccc(Cl)c1	nt	-12%	0%	nt
O=C(Nc1ccc(N2CCN(C(=O)c3ccc(Cl)cc3)CC2)cc1)c1ccc2c(c1)OCCO2	4.1µM*	-83%	0%	-1
CC1CN(S(=O)(=O)c2ccc(C(=O)Nc3ccc(S(=O)(=O)N4CCOCC4)cc3)cc2)CC(C)O1 (stereo unspecified)	8.2µM*	-33%	1%	1
O=c1[nH]c(O)c(/C=C2\C=Nc3ccccc32)[nH]1	?	-29%	4µM*	-3
O=C(COc1ccc(F)cc1)OCc1cc(=O)n2nc(C3CCCCC3)sc2n1	nt	0%	0%	nt
Cc1ccc2nc(-c3ccc(Cl)c(NC(=O)COc4ccc([N+](=O)[O-])cc4)c3)oc2c1	nt	nt	5%	nt
COc1ccccc1N1CCN(c2ncc(C(=O)N3CCN(c4cccc(Cl)c4)CC3)c3ccccc23)CC1	5.2µM*	-10%	0%	0
COc1cc2nc(N3CCCN(C)CC3)nc(NC3CCN(Cc4ccccc4)CC3)c2cc1OC	nt	-70%	nt	nt
Cc1cccc(Nc2nc(NCc3ccco3)c3ccccc3n2)c1	?	-50%	0%	-3
SMILES	ELG1 DNA repair	BRCA1 expr act	Nrf2 activator	IL2 activator
O=c1oc2c(F)cc(F)cc2cc1S(=O)(=O)c1ccc(F)cc1	nt	nt	10µM*	nt
Cc1ccc(CNC(=O)C2CCCN(S(=O)(=O)c3ccc4c(c3)oc(=O)n4C)C2)cc1 (stereo unspecified)	nt	-9%	1%	nt
COc1ccc2c(=O)c(-c3ccc(OC)c(OC)c3)coc2c1	?	11µM*	4%	0
Cc1sc2cc3c(c(C(=O)c4ccccc4)[n+]2c1C)-c1cccc2cccc-3c12	23µM*	-74%	0%	-3
OC1CCN(c2cc(-c3ccccc3)nc3cc(-c4ccc(F)cc4)nn23)CC1	13µM*	-6%	1%	-4
CC(C)C(=O)Nc1nnc(NC(=S)Nc2ccccc2)s1	?	10µM*	3%	-5
Cc1cccc(NC(=O)Nc2cc(C)cc(C)n2)c1	?	3.5µM*	5%	0
CCCOC(=O)CSc1nnc(-c2ccccc2)o1	nt	11%	-2%	nt
CCCOC1(C(F)(F)F)NC(=O)N(c2ccc(Cl)cc2)C1=O (stereo unspecified)	nt	-15%	0%	nt
COC(=O)c1ccc(C(=O)NC(=S)Nc2nc3c(s2)CCCC3)cc1	?	70%	9%	0
CCOC(=O)C1(C(=O)OCC)C(C)CC(=O)N1c1ccccc1OC (stereo unspecified)	nt	0%	3%	-2
CC(C)C[C@H]1CN(CCCC[C@H]2CNC(=O)C(=O)N2CCc2ccccc2)C(=O)C(=O)N1CCC1CCCCC1	nt	10%	0%	-1
O=C(NC1CCCCC1)c1ccc(-c2ccccc2)cc1	nt	2.2µM*	3%	0
COc1ccc(-c2coc3cc(O[C@@H]4O[C@H](CO)[C@@H](O)[C@H](O)[C@H]4O)ccc3c2=O)cc1	?	2.8µM*	0%	2
Cc1ccc(-c2nc3ccsc3c(=O)o2)cc1	?	13µM*	2%	0
Cc1ccc(C(=O)OCC(=O)N(C)c2ccccc2)c(C)c1	15%	12%	2%	-1
CCOC(=O)[C@H]1[C@H]2COc3cc(OC)ccc3[C@@H]2N2C(=O)CN(CCc3c[nH]c4ccccc34)C(=O)[C@@]12C	-26%	-30%	1%	0
COc1ccc(-n2nc(C(=O)NCCc3ccc(OC)c(OC)c3)c3c4ccccc4n(C)c3c2=O)cc1	nt	9%	6%	nt
Cc1ccc(-c2nc3cc(Cl)ccc3o2)cc1NC(=O)COc1ccc(F)cc1	nt	nt	5%	nt
O=C(C1CCC(Cn2c(=O)c3sccc3n(Cc3cccc(F)c3)c2=O)CC1)N1CCCCC1 (stereo unspecified)	nt	nt	-1%	nt
COc1ccc(OC)c(CCNC(=O)c2nn(C)c3c2CSc2ccccc2-3)c1	nt	nt	0%	nt
CC(O)(c1cccnc1)c1nc(-c2ccc(F)c(Cl)c2)cs1 (stereo unspecified)	nt	-28%	3%	0
CC(C)(C)OC(=O)N1CCC(NC(=O)c2[nH]cnc2C(=O)Nc2cccc(Cl)c2)CC1	18µM*	-45%	-1%	-1
N#C/C(=C\c1ccc(C(=O)O)cc1)c1nc2sc3c(c2c(=O)[nH]1)CCCC3	5%	11%	2%	301*
C(=N\Nc1ccc2nncn2n1)/c1ccco1	0%	-21%	10µM*	2
CC1(C)CC2CC(C)(CN2C(=O)NC(=O)c2ccccc2)C1 (stereo unspecified)	5%	4%	0%	-1
O=[N+]([O-])c1ccc(COc2ccc(CN3CCCCC3)cc2)cc1	nt	7.9µM*	5%	-1
